High-throughput results deposited in PubChem by several laboratories.
hDAT+cocaine = changed human dopamine transporter uptake under cocaine IC80; B-score at 10 µM; 1.3% of 110,000 active; Q01959; LLC-PK1 hDAT cells, [14C]-dopamine uptake with cocaine IC80; actives deviate in either direction;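 active = Z score or B-score, a plate-position-corrected score, falls beyond the plate's 99.7% confidence bounds, in either direction; inactive = both scores lie inside the 99.7% bounds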
JNK3 blocker = inhibitors of human JNK3 kinase; P53779; purified JNK3 kinase activity, HTS; inhibition, % at 8 µM; 0.61% of 60,000 active; AID 746; in the data active = inhibition above about 17%
D1 mod = allosterically modulates the human D1 dopamine receptor | HEK293 D1, CRE-luciferase, dopamine EC30 potentiation; actives deviate in either direction | B-score at 10 µM | 5.9% of 58,000 active;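 active = luminescence count or its row- and column-corrected plate score outside the 99.7% band of the plate's sample wells, on either side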
ROCK2 blocker = blocks human Rho kinase 2 activity | 0.35% of 60,000 active | O75116 | purified ROCK2, Kinase-Glo ATP depletion luminescence | inhibition, % at 6 µM;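 active = inhibition above the screen-wide mean inhibition plus 3 SD, cut at about 18% in these data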
Target sequence (O75116 whole entry, looked up): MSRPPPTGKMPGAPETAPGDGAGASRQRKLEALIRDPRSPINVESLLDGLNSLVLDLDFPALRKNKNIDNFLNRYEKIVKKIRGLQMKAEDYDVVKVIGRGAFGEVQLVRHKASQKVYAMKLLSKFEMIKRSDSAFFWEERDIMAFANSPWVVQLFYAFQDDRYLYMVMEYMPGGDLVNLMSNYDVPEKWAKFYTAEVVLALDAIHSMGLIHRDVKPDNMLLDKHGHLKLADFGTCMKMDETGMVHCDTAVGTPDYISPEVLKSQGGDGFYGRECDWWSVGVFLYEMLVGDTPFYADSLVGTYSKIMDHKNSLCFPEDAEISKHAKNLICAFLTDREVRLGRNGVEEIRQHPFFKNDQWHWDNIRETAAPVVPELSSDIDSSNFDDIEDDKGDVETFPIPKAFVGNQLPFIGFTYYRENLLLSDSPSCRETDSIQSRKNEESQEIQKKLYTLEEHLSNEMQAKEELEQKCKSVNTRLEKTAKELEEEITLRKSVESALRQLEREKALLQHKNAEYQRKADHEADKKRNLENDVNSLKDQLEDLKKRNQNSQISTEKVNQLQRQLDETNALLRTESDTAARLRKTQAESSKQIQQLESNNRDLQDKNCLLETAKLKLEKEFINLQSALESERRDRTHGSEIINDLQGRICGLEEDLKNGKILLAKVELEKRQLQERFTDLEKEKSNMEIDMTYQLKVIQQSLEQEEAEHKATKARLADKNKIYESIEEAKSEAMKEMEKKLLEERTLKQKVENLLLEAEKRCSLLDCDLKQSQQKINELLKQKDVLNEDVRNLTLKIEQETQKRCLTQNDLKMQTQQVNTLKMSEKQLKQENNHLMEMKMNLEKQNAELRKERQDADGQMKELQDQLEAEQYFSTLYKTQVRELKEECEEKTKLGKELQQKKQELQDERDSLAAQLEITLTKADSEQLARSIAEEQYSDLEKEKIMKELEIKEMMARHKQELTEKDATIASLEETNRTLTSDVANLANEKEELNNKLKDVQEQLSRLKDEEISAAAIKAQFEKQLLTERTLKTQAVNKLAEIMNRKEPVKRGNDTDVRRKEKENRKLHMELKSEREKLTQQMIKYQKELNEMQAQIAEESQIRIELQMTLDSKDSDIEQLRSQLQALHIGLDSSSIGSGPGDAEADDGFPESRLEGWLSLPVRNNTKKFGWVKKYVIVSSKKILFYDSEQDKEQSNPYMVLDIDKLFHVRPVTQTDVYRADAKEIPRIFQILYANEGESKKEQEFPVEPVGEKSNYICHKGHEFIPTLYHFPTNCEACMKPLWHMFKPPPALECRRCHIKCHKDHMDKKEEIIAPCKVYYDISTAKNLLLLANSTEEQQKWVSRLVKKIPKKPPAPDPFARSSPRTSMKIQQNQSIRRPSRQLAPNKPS
PKA kinase inh = inhibitors of human protein kinase A | PKA Kemptide phosphorylation, Kinase-Glo ATP luminescence | inhibition, % at 6 µM | 0.1% of 65,000 active | AID 524 | P17612;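 active = inhibition above the screen-wide mean inhibition plus 3 SD, cut at about 21% in these data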
D1 PAM confirm = confirmation of human D1 dopamine receptor allosteric modulators | shares compounds with D1 mod | HEK293 D1 CRE-luciferase, dopamine EC30 potentiation; hits give high values | luminescence at 10 µM | 88% of 2,200 active;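 active = luminescence in either of two replicates above the same-plate mean plus 3 SD of the low-dose dopamine control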
D1 ag no DA = D1 (human) signaling in absence of dopamine; shares compounds with D1 mod; HEK293 D1 CRE-luciferase, luminescence, no dopamine; hits give high values; luminescence at 10 µM; 0.8% of 1,900 active; AID 646; in the data active = luminescence above about 3900
Isoprot counter = counter-screen for D1 modulators: isoproterenol response in HEK293 cells; shares compounds with D1 mod; HEK293 D1 CRE-luciferase, isoproterenol EC30 counter-screen; calls only at 10 µM; 63% of 2,200 active;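 active = luminescence in either replicate above plate mean of wells with a partly effective reference agonist dose plus 3 SD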;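 also: isoproterenol raises cAMP through native beta-adrenoceptor Gs so signal bypasses D1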
Hits are given with their value; - = inactive; . = not tested or not shown; + = active, no number. The sample as a whole holds a higher share of hits than the screen did.

SMILES	hDAT+cocaine	JNK3 blocker	D1 mod	ROCK2 blocker	PKA kinase inh	others
Cc1ccc(S(=O)(=O)N[C@@H](CCCCN)C(=O)CCl)cc1	-	.	.	.	.
Cc1cc(NC(=O)CCC(=O)N2CCC3(CC2)OCCO3)no1	-	-	-	-	-
Nc1c(C(=O)OC2CCCCC2)c2nc3ccccc3nc2n1CC1CCCO1 (stereo not given)	3.4	-	-	-	-
C[C@@H]1O[C@@H](O[C@H]2C[C@@H](O)[C@]3(CO)[C@H]4[C@H](O)C[C@]5(C)[C@@H](C6COC(=O)C6)CC[C@]5(O)[C@@H]4CC[C@]3(O)C2)[C@H](O)[C@H](O)[C@H]1O (stereo not given in full)	-6.4	.	.	.	.
N[C@@H](Cc1c[nH]c2ccccc12)c1nnc(SCc2ccc(Cl)cc2)o1	-8.5	-	-	-	-
COc1ccccc1CN1CCN(C(=O)COc2ccccc2)CC1	-	-	-	-	-
CCC(=NC1CC1)c1c(O)n(C2CCCCC2)c(=O)[nH]c1=O	-	-	17	-	-	D1 PAM confirm=12336;D1 ag no DA=-;Isoprot counter=+
CCC(=NCCC1=CCCCC1)c1c(O)[nH]c(=O)[nH]c1=O	-	-	5.4	-	-	D1 PAM confirm=16104;D1 ag no DA=-;Isoprot counter=+
Cc1ccccc1C1=NCC(=O)N(CC(=O)NCc2ccco2)c2sc3c(c21)CCCC3	-	-	-	-	-
CN1C(=O)c2ccccc2Sc2ccc(C(=O)N3CCC4(CC3)OCCO4)cc21	.	.	9.6	.	-	D1 PAM confirm=-;Isoprot counter=-
COCCCn1c(N)c(C(=O)NCCC(C)C)c2nc3ccccc3nc21	3	-	-	-	-
CN1CC=C(c2c[nH]c3ccccc23)CC1	-	-	-3.7	-	-
COC1CC(OC2CCC3(C)C(CCC4C3CCC3(C)C(C5=CC(=O)OC5)C(OC(C)=O)CC43O)C2)OC(C)C1OC1OC(COC2OC(CO)C(O)C(O)C2O)C(O)C(O)C1O (stereo not given)	-8.9	.	.	.	.
COc1ccccc1NC1=NCCS1	-	.	.	.	.
CCCNC(=O)N1[C@H]2CC[C@@H]1C(C(=O)OC)=C(c1cc3ccccc3o1)C2	-	.	.	.	.
COc1ccc(-c2cc(=O)c3c(OC)c(OC)c(OC)cc3o2)cc1	4.7	.	.	.	.
COc1ccc2[nH]cc(C3=CCNCC3)c2c1	-	.	.	.	.
O=C(N[C@H]1CP(=O)(Oc2ccccc2)O[C@H](COCc2ccccc2)[C@H]1O)C(Cl)(Cl)Cl (stereo not given in full)	-	.	.	.	.
CC(C)OCCCNC(=O)c1c(N)n(CC2CCCO2)c2nc3ccccc3nc12 (stereo not given)	-	-	-	-	-
CCCCCn1c(N)c(C(=O)NCCN2CCOCC2)c2nc3ccccc3nc21	-	-	.	-	-
COc1cc(C(O)CNC(C)C)cc(F)c1OC (stereo not given)	-	.	.	.	.
COc1ccccc1N1CCN(Cc2cccc(OC)c2O)CC1	-	-	-4.2	-	-
Cc1ccc2c(c1)C1CN(C)CCC1N2C(=O)Nc1cccc(Cl)c1 (stereo not given)	3.4	.	.	.	.
O=C(CN1CCN(Cc2cccc(Cl)c2)C1=O)N1CCC2(CC1)OCCO2	-	.	-	.	-
O=C1NC(=O)C2(Cc3c(nc4ccccn4c3=O)N3CCCCCC32)C(=O)N1Cc1ccccc1 (stereo not given)	2.5	-	-	-	-
SMILES	hDAT+cocaine	JNK3 blocker	D1 mod	ROCK2 blocker	PKA kinase inh	others
CCCCOCCCn1c(N)c(C(=O)OCCOC)c2nc3ccccc3nc21	1.2	-	-	-	-
NCCc1c[nH]c2ccccc12	-	.	.	.	.
COC(=O)C1=C(c2cc3ccccc3s2)C[C@@H]2CC[C@H]1N2C(=O)NCCNC(C)=O	-	.	.	.	.
CCn1nc(-c2cccs2)nc2c(=O)n(C)c(=O)nc1-2	.	47	.	69	-
COC(=O)C1=CO[C@@H](C)[C@@H]2CN(CCc3c[nH]c4ccccc34)CC[C@H]12	-	.	.	.	.
CCCNC(=O)c1c(N)n(CC2CCCO2)c2nc3ccccc3nc12 (stereo not given)	-8.9	-	-	-	-
COc1cccc(CN2CCN(C(=O)COc3ccc4ccccc4c3)CC2)c1	2.4	-	.	-	-
O=C(Cn1ncc2c3ccccc3n(Cc3cccc(Cl)c3)c2c1=O)N1CCC2(CC1)OCCO2	6	-	-	-	-
Fc1ccc(NC2=NCCS2)cc1Cl	-	-	4.1	-	-	D1 PAM confirm=11272;D1 ag no DA=-;Isoprot counter=-
CCCOP(=O)(O)c1c([N+](=O)[O-])cc(C(F)(F)F)cc1[N+](=O)[O-] (tested in a mixture with another compound)	-	.	.	.	.
O=C1C2CCCN2C(c2ccccc2)N1c1ccccn1 (stereo not given)	-	-	-	-	-
CCN1CCN(c2nc3ccccc3s2)CC1	-	.	.	.	.
Cc1nc2cc(F)ccc2n1C1CCN(Cc2nnnn2CCc2ccccc2)CC1	-	-	-	-	-
CC1(C)CN=C(Nc2nc3ccccc3s2)S1	-	-	2.9	-	-	D1 PAM confirm=8344;D1 ag no DA=-;Isoprot counter=-
OC(c1ccc(F)cc1)(c1ccc(F)cc1)[C@@H]1CCCN1	-	.	.	.	.
C[C@H]1OC[C@@H](C[N+](C)(C)C)O1	-	-	5.7	-	-	D1 PAM confirm=10372;Isoprot counter=-
CCN(CC)CCN=Cc1c(O)n(CCC2=CCCCC2)c(=O)[nH]c1=O	-	-	-	-	-
COC(=O)C1=C(c2ccccc2)C[C@@H]2CC[C@H]1N2C(=O)N1CCCC1	-	.	.	.	.
CC(=NC(C)c1ccccc1)c1c(O)[nH]c(=O)[nH]c1=O (stereo not given)	-	.	.	.	.
O=C(CCCN1CCC2(CC1)C(=O)NCN2c1ccccc1)c1ccc(F)cc1	-	-	-6.5	-	-
CC[C@H]1CN(C)CCc2c([nH]c3ccccc23)C(=O)C[C@@H]1/C(=C\OC)C(=O)OC	-	.	.	.	.
CCCC1(CCC)C(=O)NC(=NCc2ccccc2)NC1=O	-7.4	-	-	-	-
Cc1ccc(OCC(=O)N2CCN(CC3CC4C=CC3C4)CC2)cc1 (stereo not given)	-	-	-	-	-
COCC(C)OC(=O)c1c(N)n(Cc2ccco2)c2nc3ccccc3nc12 (stereo not given)	-	-	12	-	-
OC(c1ccccc1)(c1ccccc1)C1CCNCC1	-6.1	.	.	.	.
O=c1c2ccccc2nc(-c2cccs2)n1-c1ccccc1	-	.	.	.	.
CCN(CC)Cc1c[nH]c2ccccc12	-	-	-8.4	-	-
Cc1nc2cc(C(F)(F)F)ccc2n1C1CCN(Cc2nnnn2CCc2ccccc2)CC1	3.5	.	.	.	.
Cc1[nH]c2ccccc2c1C1=CCNCC1	-	-	-	26	-
CC(C)[N+](C)(CCC(C(N)=O)(c1ccccc1)c1ccccc1)C(C)C	-	.	.	.	.
